From PubChem BioAssay AID2546 (National Center for Advancing Translational Sciences (NCATS), 2010) come the findings set out here.

About 11,000 (3.5%) of roughly 310,000 compounds were called active. A call without a number means that no potency is given here. Roughly 8% stayed inconclusive and do not appear here. For the sample, actives were picked, then their nearest neighbours and some compounds at random. Unmarked numbers belong to inactive results. Calls follow the shape of the dose curve; as a rule, active = well fitted inhibition curve with a large enough effect; inconclusive = small, poorly fitted or top-dose-only effect, or effect the other way; inactive = flat fitted curve, though single readings scatter.
Potency is read from the fitted curve at half-maximal effect.

The experiment in a line: VP16 counterscreen qHTS for inhibitors of ROR gamma transcriptional activity.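 Also: Gal4-VP16 expression switched on by copper sulfate through the metallothionein promoter; nearly all actives have a fitted effect of over 50% in size.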 The settings on record: Drosophila S2 Gal4-VP16 UAS-luciferase, luminescence, 20 h; series mostly up to 53.6 µM. On the technique in general: The purpose of a counterscreen is to sort out artefacts and off-target activity.
With `Cn1cc(/C=C/c2nc3ccccc3c(=O)n2-c2cccc([N+](=O)[O-])c2)c2ccccc21`, the Potency entry is “inactive”.

Regarding `COCCNc1ccc(-c2n[nH]c(=O)c3ccccc23)cc1[N+](=O)[O-]`, the Potency result is “inactive”.

As for `O=C(c1ccc(S(=O)(=O)N2CCCC2)cc1)N1CCN(c2ccccc2F)CC1`, the Potency entry was “inactive”.

As to `CN(CCO)c1ccc(/C=N/Nc2nncc3ccccc23)cc1`, the Potency was 11.2 µM (active).

As to `CCC1(C)Cc2c(sc3[nH]c(=S)n(Cc4ccccc4)c(=O)c23)CO1` (stereo not given), the Potency was 1.26 µM (active).

Consider `O=C(Cc1c[nH]c2ccccc12)N/N=C/c1cccc(F)c1`, for which the Potency result was “inactive”.

As for `C=CCn1c(CCc2ccc(OC(C)C)cc2)n[nH]c1=S`, the Potency result was “inactive”.

`CCOC(=O)C1(CCOc2ccccc2)CCN(Cc2ccc(C#CCCO)cc2)CC1`: the Potency result was “inactive”.

As for `CCOC(=O)N1CCN(C(c2cccnc2)c2ccc3cccnc3c2O)CC1` (stereo not given), the Potency is 6.31 µM (active).

For `CCCc1nnc(NC(=O)CCC(=O)N2CCN(S(=O)(=O)c3ccc(OC)cc3)CC2)s1`, the Potency entry was “inactive”.

On to `Cc1cccc(C(=O)Nc2nnc(Cc3c[nH]c4ccccc34)s2)c1`, for which the Potency entry was “inactive”.

As for `Cc1nn2c(NCCN(C)C)c3c(nc2c1-c1ccccc1)CCC3`, the Potency is 0.794 µM (active).

On to `Cc1nnc(SCC(N)=O)n1CC1CCCO1` (stereo not given), for which the Potency entry is “inactive”.

As for `CCc1nnc(NC(=O)c2ccc(S(=O)(=O)NC3CCCCC3)cc2)s1`, the activity, negative = inhibition is 0.424% [at 0.365 µM].

`O=C(N/N=C/c1cccc([N+](=O)[O-])c1)c1ccncc1`: the Potency entry was “inactive”.

Regarding `CC(C)OCCCNC(=O)c1cc(Sc2ccc(F)cc2)nc2ccccc12`, the Potency result was “inactive”.

With `CC(C)(C)NC(=O)NC(=O)COC(=O)C1c2ccccc2Oc2ccccc21`, the Potency result was “inactive”.

`COc1cccc(-c2coc3cc4oc(=O)c(CC(=O)O)c(C)c4cc23)c1`: the Potency entry is “inactive”.

Take `N#C/C(=C(/O)COc1cccc2ccccc12)c1nc2ccccc2[nH]1`: the Potency is 7.94 µM (active).

As to `COc1ccc(NC(=O)CSc2nc(SC)ns2)c(OC)c1`, the Potency result was “inactive”.

Turning to `Cc1cc(C(C)(C)C)n2nc(C)c(-c3ccccc3)c2n1`, the Potency entry is “inactive”.

For `COc1ccc(C(=O)Nc2ccccc2C(=O)N/N=C/c2ccc(O)c(OC)c2)cc1`, the Potency is 0.316 µM (active).

Regarding `C/C(=N\Nc1nncc2ccccc12)c1ccc(Cl)c([N+](=O)[O-])c1`, the Potency entry was “inactive”.

`COc1ccc(NC(=O)CSc2nncc(=O)n2N)cc1OC`: the Potency entry was “inactive”.

Turning to `O=C(c1cc(COc2ccc(F)cc2F)on1)N1CCOCC1`, the Potency entry was “inactive”.

Take `COc1cc(C(=O)NCc2nnc(SCC(=O)Nc3nc4ccc(C)cc4s3)o2)cc(OC)c1OC`: the Potency is 3.16 µM (active).

Consider `COC1=C(N2CCOCC2)C(=O)c2ccccc2C1=O`, for which the Potency entry is “inactive”.

As to `COC(=O)c1cc(-c2cccs2)nc2ccccc12`, the Potency result was “inactive”.

Turning to `CN(C)c1ccc(-n2cccc2/C=N/n2cnnc2)cc1`, the Potency is 14.1 µM (active).

As for `Cc1ccc(CNC(=O)CCS(=O)(=O)c2ccc3c(c2)CC(C)N3C(=O)C2CC2)o1` (stereo not given), the Potency entry is “inactive”.

Take `O=S(=O)(ON(c1ccccc1)S(=O)(=O)c1ccccc1)c1ccccc1`: the Potency result is “inactive”.

Regarding `CC(=O)c1ccc(Oc2cc(C)nc(-n3nc(C)cc3C)n2)cc1`, the Potency was 6.31 µM (active).

For the molecule `Cc1cccc(NC(=O)c2cccc(C(=O)Nc3cccc(C)c3C)n2)c1C`, the Potency entry is “inactive”.

On to `Cc1cccc(NC(=O)COC(=O)CCc2ccccc2)c1C`, for which the Potency result was “inactive”.

For `CC(=O)Nc1ccc(S(=O)(=O)NC2Cc3ccccc3C2)cc1`, the Potency result was “inactive”.
